A selection: hits, their analogues and other compounds. The true share with any hit is near 9.2%.
Rab9 promoter act: activators of Rab9 promoter; Potency, µM (doses to about 9.22 µM), for the others: at the highest dose activation, negative = inhibition, usual class: activators; AID 485297; Huh7 Rab9 promoter-luciferase reporter, luminescence, 24 h; 320,000 compounds, 2.8% hits; further: % of control where 0% means no effect; nearly all actives have a fitted effect of over 60% in size
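Rab9 promoter-driven luciferase in stably transfected Huh7 cells; 1500 cells/well rested 2 h, exposed to compound in DMSO for 24 h at 37 °C, 5% CO2. Luminescence read 10 min after adding luciferase reagent at ambient temperature.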
NPC1 prom act: NPC1 promoter activation. Huh7 NPC1 promoter luciferase reporter, 24 h. Potency, µM (highest dose often 9.22 µM), for inactives: at the top dose activation, hits mostly activators. 320,000 compounds, 2.4% hits; further: % of control where 0% means no effect; nearly all actives have a fitted effect of over 60% in size
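Huh7 cells stably carrying NPC1 promoter–luciferase, plated in Opti-MEM with 10% FBS for 2 h, were exposed to compound in DMSO for 24 h at 37 °C; luciferase reagent was added for 10 min and luminescence read.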
SMN2 splice up: SMN2 splice variant enhancement | HEK293 SMN2-luciferase splicing reporter, luminescence, 30-36 h | Potency, µM (series often up to 46.1 µM), inactives show at the highest dose activity change, positive = activation, hits mostly activators | 210,000 compounds, 2.8% hits | AID 1458; further: % of control where 0% means no effect; nearly all actives have a fitted effect of over 55% in size
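HEK293 cells carry an SMN2 minigene-luciferase reporter in which exon 7 inclusion puts luciferase in frame. Cells were seeded at 2000 cells/well, attached for 10-12 hours, then exposed to compounds for 30-36 hours at 37C before ONE-Glo luminescence.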
ELG1 repair inh: ELG1-dependent DNA repair inhibition. HEK293T ELG1-luciferase reporter, luminescence, 16 h; DNA damage induced by 5-fluorouridine. Potency, µM (top dose mostly 46.1 µM), for inactives: at the highest dose activity change, negative = inhibition, actives largely listed as inhibitors. 330,000 compounds, 2.3% hits; further: on the % scale 0 is the no-effect control and ±100 the full control effect; nearly all actives have a fitted effect of over 55% in size
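In this reporter screen, reduction of luminescence relative to DMSO vehicle indicated activity. Compounds and 5-fluorouridine were added together to 2,000 cells per well, incubated for 16 hr at 37 °C, then developed with ONE-Glo.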
FLuc modulator: counter-screen for miR-21 project: firefly luciferase inhibitors or activators | P08659 | 360,000 compounds, 6.9% hits | Potency, µM (doses to about 57.5 µM), without a hit: at the top dose activity change, negative = inhibition, hits mostly inhibitors | AID 588342 | purified FLuc, Km substrates, luminescence inhibition;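 further: plate controls were vehicle for no effect and reference inhibitor for full effect; nearly all actives have a fitted effect of over 55% in size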
Target sequence (P08659 whole entry, looked up): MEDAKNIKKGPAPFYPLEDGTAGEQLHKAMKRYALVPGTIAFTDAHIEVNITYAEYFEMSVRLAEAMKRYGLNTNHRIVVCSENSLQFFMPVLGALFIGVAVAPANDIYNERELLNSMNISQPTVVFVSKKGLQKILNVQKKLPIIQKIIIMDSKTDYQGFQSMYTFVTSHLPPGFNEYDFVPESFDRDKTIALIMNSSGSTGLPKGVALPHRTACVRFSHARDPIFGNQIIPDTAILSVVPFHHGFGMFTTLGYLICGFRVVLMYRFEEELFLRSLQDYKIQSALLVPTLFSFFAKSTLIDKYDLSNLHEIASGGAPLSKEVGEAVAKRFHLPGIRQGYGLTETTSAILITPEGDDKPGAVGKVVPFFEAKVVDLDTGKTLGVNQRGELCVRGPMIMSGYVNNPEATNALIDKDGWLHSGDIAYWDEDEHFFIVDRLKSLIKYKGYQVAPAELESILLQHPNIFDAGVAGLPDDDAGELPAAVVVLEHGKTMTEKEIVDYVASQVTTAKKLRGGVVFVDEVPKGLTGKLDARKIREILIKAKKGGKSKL
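Purified P. pyralis luciferase, 10 nM final, with Km-level 10 uM D-luciferin and 10 uM ATP in 50 mM Tris acetate pH 7.5, 10 mM Mg acetate, 0.01% Tween-20, 0.05% BSA; 6-point qHTS titration about 60 µM downward; luminescence read.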
ELG1 genotox: inducers of genotoxicity in HEK293T ELG1-luciferase cells. HEK293T ELG1-luciferase reporter, luminescence, 16 h. Potency, µM (titrated, usually from 46 µM), inactives show at the highest dose activity change, positive = activation, actives largely listed as activators. 330,000 compounds, 1.3% hits. AID 504466; further: % of control where 0% means no effect; nearly all actives have a fitted effect of over 60% in size
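Genotoxic stress is detected as increased luminescence from luciferase-tagged ELG1 in HEK293T cells, measured with ONE-Glo after a 16 hr treatment at 37 °C.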
An asterisk follows results filed as active; ? = inconclusive; . = not tested or not shown; [ ] = dose if it differs, or a comment. The call rests on the fitted dose curve; in most records, active means well fitted curve in the direction sought with a large enough effect; inconclusive means small, poorly fitted or top-dose-only effect, or another doubt; inactive means no such curve, though single readings can be large; an effect the other way counts as inactive or inconclusive. Potency means the concentration at half of the fitted maximal effect.

SMILES | Rab9 promoter act | NPC1 prom act | SMN2 splice up | ELG1 repair inh | FLuc modulator | ELG1 genotox
CSc1ccccc1OCc1cc(C(=O)NCCc2nc(C)cc(C)n2)no1 | 16% | 18% | . | 25% | ? | 11%
Cc1nc2nc[nH]n2c(=O)c1CCOC(=O)c1ccccc1F | 13% | -4% | . | -10% | 11µM* | 3%
Cc1ccc(/C=N\NC(=O)Cc2noc3ccccc23)cc1 | 4%[1.84 µM] | -10% | . | ? | -3% | 14%
Cc1ccc(-c2nc(N3CCN(c4ccccc4Cl)CC3)c3ccccc3n2)cc1 | . | . | -3% | . | -1% | .
COc1ccc(CCNC(=O)Cc2c(C)c3cc(OC)c(OC)cc3oc2=O)cc1 | . | . | 5% | . | 0% | .
Cc1ccc(-c2nc(CCNC(=O)c3ccc(C)c(C)c3)cs2)cc1 | . | . | . | . | 24µM* | .
Cn1c(=O)c2[nH]c(-c3ccccc3O)nc2n(C)c1=O | -5% | 25% | -2% | 0% | -17% | -6%
COCCn1c(=O)[nH]c2cc(C(=O)Nc3cc(OC)c(OC)c(OC)c3)ccc2c1=O | 3% | -3% | . | ? | 0% | -25%
CCOC(=O)c1ccc2c(c1)[nH]c(=S)n2CC | ? | 18% | . | ? | 19µM* | 21µM*
CC(C)(C)NC(=O)COC(=O)c1ccc2c(c1)C(=O)N(Cc1ccco1)C2=O | 4% | 2% | . | 12% | 1% | -1%
Cc1ccc(OCc2ccc(C(=O)Nc3nccs3)o2)cc1C | ? | ? | 32% | ? | 17µM* | -1%
COc1ccc(OC(=O)c2ccc3nsnc3c2)cc1 | -1% | 2% | 1% | 9% | 7.6µM* | 2%
CCOC(=O)c1c(C)[nH]c(C(=O)CSc2nnc(CC(C)c3ccccc3)o2)c1C (stereo not given) | -13% | -4% | -30% | 0% | 2% | -2%
CCCCOc1ccc(CNC(=S)N/N=C/c2ccc(OC)c(OC)c2)cc1 | -1% | 3% | 1% | 8.2µM* | ? | -5%
O=C(COc1cccc2c1CCN(Cc1ccc(Br)cc1)C2=O)N1CCOCC1 | -1% | -4% | -46% | 7.3µM* | -1% | -6%
Cc1ncsc1C(=O)Nc1nc2c(s1)CC(C)CC2 (stereo not given) | ? | 1.8µM* | 13µM* | ? | 2.1µM* | 2.1µM*
CCOC(=O)c1[nH]c(C)c(C(=O)NC2CCCCC2)c1C | -2% | -2% | 16% | 2% | 4% | -5%
O=C(Nc1ccc(CN2CCOCC2)cc1)c1cc2ccccc2o1 | 0.63µM* | 1.6µM* | 5.6µM* | ? | 3.8µM* | 12%
CCOC(=O)C1=C(C)NC2=C(C(=O)CCC2)C1c1cn(Cc2ccc(Cl)cc2Cl)nc1-c1ccccc1 (stereo not given) | 8% | -2% | -19% | -10% | -3% | -5%
Cn1c(=O)cc(OCC(=O)NC2CCCCC2)c2ccccc21 | -2% | -5% | 11% | ? | 3% | 5%
COc1ccccc1C(=O)Nc1ccc2c(c1)nc(CCNC(C)=O)n2C | ? | ? | ? | ? | 15µM* | ?
COc1ccccc1-c1cc(C(=O)N/N=C\c2cn(C)nc2C)c2ccccc2n1 | -4% | 0% | -1% | ? | -2% | 0%
O=C(O)c1cc(Nc2nc(N3CCOCC3)nc(N3CCOCC3)n2)ccc1Cl | 1% | -5% | ? | 1% | 6% | -1%
COc1ccc(S(=O)(=O)N2CCCC(C(=O)Nc3ccc(OC)c(OC)c3)C2)cc1 (stereo not given) | 0% | -5% | -21% | ? | 0% | -10%
COC(=O)c1c(NC(=O)c2ccc(OC)cc2OC)sc2c1CCCCC2 | . | . | 9% | . | 6µM* | .
SMILES | Rab9 promoter act | NPC1 prom act | SMN2 splice up | ELG1 repair inh | FLuc modulator | ELG1 genotox
COc1ccc(OCC(O)Cn2c(NCCO)nc3c2c(=O)n(C)c(=O)n3C)cc1 (stereo not given) | . | . | -52% | . | 3% | .
Cc1ccc(N/N=C/c2cccnc2)cc1 | ? | ? | ? | ? | 17µM* | ?
c1ccc(-c2noc(C3CCCCC3)n2)nc1 | 2.8µM* | ? | 11µM* | ? | 11µM* | 6.5µM*
O=C(Cc1cccs1)N/N=C/c1ccccc1 | 23% | 5% | . | ? | ? | 12%
Cc1c(C(=O)NCc2ccc(Cl)cc2)oc2ccc3c(c12)C(=O)CC(C)(C)O3 | . | . | 26% | . | ? | .
CN(C)/C=C/C(=O)c1cnc(-c2cccc(Cl)c2)s1 | 1.3µM* | 3.2µM* | 14µM* | ? | 12µM* | ?
COc1ccc(-n2cnc3cc(NC(=O)c4ccco4)ccc32)cc1 | 2% | 4% | -16% | 20% | 13µM* | 15%
COc1c(C)cc(C(=O)C2CCCN(Cc3cnc(N4CCOCC4)s3)C2)cc1C (stereo not given) | -7% | -3% | -26% | 21µM* | -2% | -5%
COc1cccc(/C=C/C(=O)OCC(=O)c2ccc(C)c(C)c2)c1OC | -3% | 1% | . | 7% | ? | 0%
COc1ccc2nc(NCCCO)[nH]c2c1 | 2% | 0% | 9% | 15% | -3% | -2%
O=C(Nc1ccc(-c2noc(-c3cccs3)n2)cc1)c1cccnc1 | 0.45µM* | 1µM* | 1.3µM* | ? | 4.8µM* | ?
NC(=O)COc1ccc2cc(-c3ccc(F)cc3)c(=O)oc2c1 | ? | ? | . | ? | -18% | ?
CC(C)CC(=O)NC(C)C(c1cccs1)N1CCOCC1 (stereo not given) | 5% | 0% | . | 8% | 1% | 0%
CCc1cc(C(=O)NNC(=S)Nc2ccccc2C)cs1 | 2.8µM* | 3.5µM* | 14µM* | ? | 6.7µM* | ?
Cc1ccc(NC(=O)/C=C2\NC(=O)CS2)cc1 | 3.2µM* | 3.5µM* | . | ? | 7.6µM* | 23µM*
CCCCc1ccc(NC(=O)CSc2nnc(CNC(=O)c3ccco3)o2)cc1 | -3% | -8% | . | 12% | 1% | -2%[9.26 µM]
Cc1ccc(CNC(=O)c2ccc(NC(=O)c3nsc4ccccc34)cc2)cc1 | . | . | . | . | 6.7µM* | .
COc1cccc(-n2c(SCC(=O)NCCC3=CCCCC3)nc3n[nH]c(C)c3c2=N)c1 | 0% | -6% | -14% | 16µM* | -1% | -9%
Cc1ccc(-c2nc3scc(CCNS(=O)(=O)c4ccc(C)c(C)c4)n3n2)cc1 | . | . | . | . | 0% | .
CC(=O)Oc1ccc2c(=O)c(Oc3ccccc3[N+](=O)[O-])coc2c1 | -1% | -1% | 11% | 2% | -8% | -1%
CC(=O)c1c(C)oc2c(Cl)cc(NS(=O)(=O)c3cc(C)c(C)cc3C)cc12 | . | . | 14% | . | -2% | .
Cc1ccc(CC(=O)NCc2ccc(F)cc2)cc1 | -27% | -25% | 28% | 7% | 2% | 12%
